In all, about 310,000 compounds went through this assay and about 14,000 (4.5%) showed an effect of 50% or more. The effect is printed as a negative number. The list comes from a sample in which strong results are over-represented; it also holds similar structures and randomly drawn compounds.
Each molecule was assayed against human ether-à-go-go-related gene (hERG) potassium channel (human, UniProt Q12809) (assay: primary screen, population patch clamp on CHO cells stably expressing hERG; higher = less effect of the substance).
human ether-à-go-go-related gene (hERG) potassium channel, sequence (Q12809 whole entry, looked up): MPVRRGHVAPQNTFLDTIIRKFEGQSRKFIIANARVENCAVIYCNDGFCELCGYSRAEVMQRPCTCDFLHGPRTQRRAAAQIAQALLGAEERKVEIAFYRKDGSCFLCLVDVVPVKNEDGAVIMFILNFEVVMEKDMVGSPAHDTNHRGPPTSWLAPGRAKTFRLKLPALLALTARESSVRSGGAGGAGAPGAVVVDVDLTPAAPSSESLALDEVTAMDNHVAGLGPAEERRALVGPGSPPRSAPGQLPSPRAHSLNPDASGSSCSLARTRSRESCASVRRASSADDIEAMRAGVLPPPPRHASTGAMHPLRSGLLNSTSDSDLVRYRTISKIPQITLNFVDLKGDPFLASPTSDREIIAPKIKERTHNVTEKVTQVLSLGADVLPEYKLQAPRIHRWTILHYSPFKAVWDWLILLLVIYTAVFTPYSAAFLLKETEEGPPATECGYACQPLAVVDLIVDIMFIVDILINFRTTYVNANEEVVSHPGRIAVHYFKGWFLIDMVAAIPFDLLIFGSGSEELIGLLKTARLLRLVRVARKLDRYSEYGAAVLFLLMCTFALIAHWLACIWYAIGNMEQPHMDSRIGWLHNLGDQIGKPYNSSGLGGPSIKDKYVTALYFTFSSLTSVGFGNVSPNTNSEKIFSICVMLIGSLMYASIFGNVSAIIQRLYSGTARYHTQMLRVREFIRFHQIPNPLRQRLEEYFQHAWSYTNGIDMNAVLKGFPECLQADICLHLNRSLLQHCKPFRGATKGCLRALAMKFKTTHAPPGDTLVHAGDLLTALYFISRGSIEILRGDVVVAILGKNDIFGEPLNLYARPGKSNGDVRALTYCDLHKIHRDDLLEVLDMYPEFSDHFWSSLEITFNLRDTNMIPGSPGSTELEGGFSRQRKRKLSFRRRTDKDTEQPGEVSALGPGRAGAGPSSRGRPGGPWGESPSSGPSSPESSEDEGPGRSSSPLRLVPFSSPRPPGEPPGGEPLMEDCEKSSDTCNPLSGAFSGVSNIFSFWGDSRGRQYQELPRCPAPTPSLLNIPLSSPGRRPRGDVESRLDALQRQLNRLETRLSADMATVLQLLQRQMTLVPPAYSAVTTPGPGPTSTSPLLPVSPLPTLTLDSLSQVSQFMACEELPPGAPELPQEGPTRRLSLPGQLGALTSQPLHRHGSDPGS
`Cc1cc(S(=O)(=O)NCCN2CCOCC2)ccc1Cl` was tested, and the “hERG current change (%, negative = inhibition) at 10uM” value was 21.3%. With `CCc1nc(Nc2ccc(O)cc2)c2oc3ccccc3c2n1.Cl` the “hERG current change (%, negative = inhibition) at 10uM” value was -13.6%. With `O=C(Cc1ccccc1)Nc1scc(-c2ccccc2)c1C(=O)N1CCOCC1` the “hERG current change (%, negative = inhibition) at 10uM” value was -57.4%. `Cc1ccc(NC(=O)CSc2nnc(-c3ccco3)o2)cc1` was tested, and the “hERG current change (%, negative = inhibition) at 10uM” value was 2.91%. In the case of `Cc1ccc(S(=O)(=O)N(Cc2cccc(C(F)(F)F)c2)C(=O)N2CCN(C)CC2)cc1`, the “hERG current change (%, negative = inhibition) at 10uM” value is reported as 10.3%. For `COc1ccccc1N1CCN(Cc2ccccc2Cl)CC1`, the “hERG current change (%, negative = inhibition) at 10uM” value was -23.5%. `COc1ccc(-c2[nH]n(-c3ccc([N+](=O)[O-])cc3)c(=O)c2C=NCc2ccncc2)cc1` was tested, and the “hERG current change (%, negative = inhibition) at 10uM” value was -3.44%. `CC(C)c1cc(C(=O)NCCc2ccccc2)no1` was tested, and the “hERG current change (%, negative = inhibition) at 10uM” value was -40.1%. `Cc1sc2ncnc(SCC(=O)N3CCCC3)c2c1C` was tested, and the “hERG current change (%, negative = inhibition) at 10uM” value was 2.1%. With `Cc1cc(C)n(-c2nnc(C)n2NC(=O)c2cccc(Cl)c2)n1` the “hERG current change (%, negative = inhibition) at 10uM” value was 11.1%. In the case of `CSc1nc2ccccc2c(=O)n1Cc1ccc(F)cc1`, the “hERG current change (%, negative = inhibition) at 10uM” value is reported as 15.4%. For `O=[N+]([O-])c1ccc2c(c1)[nH]c(=S)n2-c1ccccc1`, the “hERG current change (%, negative = inhibition) at 10uM” value was 36.4%. With `CCOc1ccc(C(=O)COC(=O)Cn2cnc3c2c(=O)n(C)c(=O)n3C)cc1` the “hERG current change (%, negative = inhibition) at 10uM” value was -13.5%. In the case of `O=C(CSc1nc(Nc2ccccc2)nc(N2CCOCC2)n1)N1CCc2ccccc21`, the “hERG current change (%, negative = inhibition) at 10uM” value is reported as -1.62%. `Nc1nc(CN2CCC(Cc3ccccc3)CC2)nc(Nc2ccccc2)n1` was tested, and the “hERG current change (%, negative = inhibition) at 10uM” value was -82%. With `COc1ccccc1NCC(O)COc1ccc(C(C)(C)C)cc1.O=C(O)C(=O)O` (stereo not drawn) the “hERG current change (%, negative = inhibition) at 10uM” value was 6.79%. For `Cc1cc(C)nc(NC2=NCC(=O)N2CCc2c[nH]c3ccccc23)n1`, the “hERG current change (%, negative = inhibition) at 10uM” value was -2.13%. `Cc1nc(C)c(-c2ccc(SCC(=O)Nc3cccc(F)c3)nn2)s1` was tested, and the “hERG current change (%, negative = inhibition) at 10uM” value was 8.66%. In the case of `CCOC(=O)/C=C1\SCC(=O)N1CC(=O)NC(c1ccccc1)c1ccccc1`, the “hERG current change (%, negative = inhibition) at 10uM” value is reported as -52.2%. With `CCOC(=O)N1CCN(CCC(=O)c2ccc(Br)cc2)CC1.Cl` the “hERG current change (%, negative = inhibition) at 10uM” value was -64.6%. For `Cc1ccc(C(=O)NCc2ccncc2)cc1S(=O)(=O)N1CCCCC1`, the “hERG current change (%, negative = inhibition) at 10uM” value was -30.5%. For `CN(CCO)c1cc(NCCCN2CCC(Cc3ccccc3)CC2)c2nonc2c1[N+](=O)[O-]`, the “hERG current change (%, negative = inhibition) at 10uM” value was -38%. `COc1ccccc1N/C(=N/S(=O)(=O)c1ccc(Cl)cc1)c1ccccc1` was tested, and the “hERG current change (%, negative = inhibition) at 10uM” value was -35.1%. With `CC(C)CNC(=S)N1CCC(c2nc(-c3ccc(F)cc3)no2)CC1` the “hERG current change (%, negative = inhibition) at 10uM” value was -59.1%. For `CCC/C(=N\NC(=O)c1cccc(C)c1)c1ccccc1`, the “hERG current change (%, negative = inhibition) at 10uM” value was 2.17%. For `O=C(c1ccc(Cl)cc1)C1CCN(C(=O)c2ccc(F)cc2)CC1`, the “hERG current change (%, negative = inhibition) at 10uM” value was -34.7%. `N#CC(C#N)=Cc1cc2ccccc2nc1N1CCCCC1` was tested, and the “hERG current change (%, negative = inhibition) at 10uM” value was 2.22%. `COc1ccc(OC)c(Nc2cc(C)nc3ccccc23)c1` was tested, and the “hERG current change (%, negative = inhibition) at 10uM” value was -57.6%. In the case of `COc1cccc(CC(=O)OC(C)C(=O)Nc2ccc(Cl)cn2)c1` (stereo not drawn), the “hERG current change (%, negative = inhibition) at 10uM” value is reported as -23.9%. With `COC(=O)c1cc(S(=O)(=O)NC2CCCCC2)cn1C` the “hERG current change (%, negative = inhibition) at 10uM” value was 10.5%. `O=C(O)C(=O)O.O=C(c1ccccc1)c1ccc(OCCCN2CCCC2)cc1` was tested, and the “hERG current change (%, negative = inhibition) at 10uM” value was -70.6%. With `COc1ccccc1NC(=O)Nc1nn(C)c2cccc(OC)c12` the “hERG current change (%, negative = inhibition) at 10uM” value was 2.03%. With `Cc1nc2ccccn2c1C(=O)N/N=C/c1ccc(CNC(=O)C(=O)Nc2ccccc2)o1` the “hERG current change (%, negative = inhibition) at 10uM” value was -50.3%. With `Cc1ccc(Cn2cc(C=O)c3ccccc32)cc1` the “hERG current change (%, negative = inhibition) at 10uM” value was 1.48%. With `O=[N+]([O-])c1ccc(NCc2ccc(Cl)cc2)nc1` the “hERG current change (%, negative = inhibition) at 10uM” value was 0.977%. With `CCOc1ccc(OCCOC(=O)C2CCN(S(=O)(=O)c3ccc(C)c(C)c3)CC2)cc1` the “hERG current change (%, negative = inhibition) at 10uM” value was -22.4%. In the case of `COCCN1C(=O)C(=O)/C(=C(/O)c2ccc(S(=O)(=O)N3CCCCC3)cc2)C1c1ccc(OC)c(OC)c1` (stereo not drawn), the “hERG current change (%, negative = inhibition) at 10uM” value is reported as 8.21%. In the case of `COc1ccc(N2CCN(C3CC(=O)N(c4ccc5c(c4)OCCO5)C3=O)CC2)cc1` (stereo not drawn), the “hERG current change (%, negative = inhibition) at 10uM” value is reported as -2.06%. `CCOc1ccc(CCNC(=O)c2cccc(S(=O)(=O)N3CC(C)OC(C)C3)c2)cc1OCC` (stereo not drawn) was tested, and the “hERG current change (%, negative = inhibition) at 10uM” value was -27.3%. In the case of `N#Cc1c(-c2ccccc2)nc(-c2cccnc2)[nH]c1=O`, the “hERG current change (%, negative = inhibition) at 10uM” value is reported as 17.6%. For `COc1cccc(NC(=O)CSc2nc3c([nH]c4ccccc43)c(=O)n2C)c1`, the “hERG current change (%, negative = inhibition) at 10uM” value was 16.4%. With `Cc1ccsc1C(=O)C1CCCN(Cc2cc(C(C)C)n[nH]2)C1` (stereo not drawn) the “hERG current change (%, negative = inhibition) at 10uM” value was -43.9%. In the case of `COCC(=O)Nc1ccc(S(=O)(=O)Nc2ccccn2)cc1`, the “hERG current change (%, negative = inhibition) at 10uM” value is reported as 17.8%. With `COc1ccccc1CCCNC(=O)C1CCC(=O)N(CCc2ccc(Cl)cc2)C1` (stereo not drawn) the “hERG current change (%, negative = inhibition) at 10uM” value was -60.5%. In the case of `Cc1cc(C(=O)NNC(=S)Nc2cccc(C(F)(F)F)c2)nn1C`, the “hERG current change (%, negative = inhibition) at 10uM” value is reported as 30.1%. For `O=C(CSc1ccc2nnc(-c3ccccn3)n2n1)Nc1nccs1`, the “hERG current change (%, negative = inhibition) at 10uM” value was -27.6%. In the case of `COc1ccccc1C(=O)NCCC(=O)N(Cc1ccco1)Cc1cccs1`, the “hERG current change (%, negative = inhibition) at 10uM” value is reported as -21.3%. For `CS(=O)(=O)N(CC(=O)N1CCCCC1)c1cccc(F)c1`, the “hERG current change (%, negative = inhibition) at 10uM” value was 13%. With `CC(=O)Nc1ccc(S(=O)(=O)NCC2CCC(C(=O)N3CC(C)CC(C)C3)CC2)cc1` (stereo not drawn) the “hERG current change (%, negative = inhibition) at 10uM” value was 5.39%. In the case of `CC(NC(=O)c1ccc2ccccc2n1)c1ccccc1` (stereo not drawn), the “hERG current change (%, negative = inhibition) at 10uM” value is reported as -6.17%. For `Cc1ccc(-c2nc3c(c(SCC(=O)N4CCOCC4)n2)COC(C)(C)C3)cc1`, the “hERG current change (%, negative = inhibition) at 10uM” value was 3.09%.

From PMC4336329 (PLoS ONE, 2015)
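Note: peak tail current of the secondary pulse compared with the same well before compound.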
